High-throughput results as filed in PubChem BioAssay.
Shown are actives, neighbours in structure and some others; about 1.9% of the full set was active somewhere.
PABP polyA inh: blocks human PABP binding to poly(A) RNA; fluorescence polarization; calls only at 35 µM; actives 1% (n = 290,000); AID 2014;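 further: calls also rest on retests at 20 µM and on dose response follow-up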
14-3-3 Bad PPI: disrupts binding of bovine 14-3-3 zeta to phospho-Bad peptide; P63103; TR-FRET 14-3-3zeta/Dy647-pBad peptide displacement, 1 h; inhibition, % at 21.7 µM; actives 0.71% (n = 220,000);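 active means inhibition above about 70%, limit read from the data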
Target sequence (P63103 whole entry, looked up): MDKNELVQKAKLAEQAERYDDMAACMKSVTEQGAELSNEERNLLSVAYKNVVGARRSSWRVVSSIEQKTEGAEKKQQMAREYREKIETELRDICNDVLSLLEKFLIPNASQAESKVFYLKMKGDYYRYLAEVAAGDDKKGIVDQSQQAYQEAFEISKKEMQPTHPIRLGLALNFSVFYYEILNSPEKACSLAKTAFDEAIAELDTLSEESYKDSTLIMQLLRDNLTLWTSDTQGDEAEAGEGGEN
eIF4H FP inh: inhibitors of RNA binding by human eIF4H; Q15056; eIF4H fluorescence polarization binding assay; inhibition, % at 35 µM; actives 0.94% (n = 290,000); AID 2012;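 further: calls also rest on retests at 20 µM and on dose response follow-up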
PABP1 MLLE inh: inhibitors of microRNA-mediated deadenylation, human PABP1 MLLE binding | GST-MLLE / FITC-PAM2 fluorescence polarization | AID 588489 | actives 0.36% (n = 360,000) | P11940 | inhibition, % at 20 µM; in the data active means inhibition above about 35%, passing the limit was not always enough
eIF4E 4G PPI: blocks eIF4E binding to eIF4G; TR-FRET eIF4E-eIF4GI(517-606) binding, 2 h; inhibition, % at 21.7 µM; actives 0.37% (n = 220,000); AID 782;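 active means inhibition above about 30%, limit read from the data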
Large screens that a line does not name were inactive; [ ] = dose if it differs, or a comment. Unless noted, how the calls were made is not given here.

COc1cc(/C=C2\SC(=O)N(c3cccc(Cl)c3)C2=O)cc([N+](=O)[O-])c1O	14-3-3 Bad PPI 92, PABP1 MLLE inh 85, eIF4E 4G PPI 61 (no result: PABP polyA inh, eIF4H FP inh)
O=C(Nc1nccs1)c1cccc(N2C(=O)c3cccc4c([N+](=O)[O-])ccc(c34)C2=O)c1	14-3-3 Bad PPI 77[fluorescence artefact?]
Cc1sc2ncnc(NCC(c3ccco3)N(C)C)c2c1C (centres undefined)	14-3-3 Bad PPI 82 (no result: PABP polyA inh, eIF4H FP inh)
CCc1ccc(S(=O)(=O)NC(=S)NC2CCCCC2)cc1	PABP1 MLLE inh 43
O=C(Nc1ccc2oc(-c3ccccc3)nc2c1)c1ccc2c(c1)OCCO2	none
CCNC(=S)Nc1cc(Cl)ccc1Oc1ccccc1	none
CCOC(=O)c1c(C)[nH]c(C(=O)N/N=C\c2ccccc2O)c1C	PABP polyA inh active
O=C(NC(=S)Nc1ccc2c(c1)OCO2)c1ccccc1	none
COc1cc2cc3c(N)c(C(=O)NCc4ccco4)sc3nc2cc1OC	PABP polyA inh active, eIF4H FP inh 82
Cc1ccc(-n2c(C)nn(CC#N)c2=O)cc1	14-3-3 Bad PPI 87
CCOc1ccccc1N1CCN(Cc2cccc(OC)c2O)CC1	14-3-3 Bad PPI 73.5
CCOC(=O)c1cc(-c2ccccc2)sc1NC(=O)CC(C)C	14-3-3 Bad PPI 74
CCn1c(Cc2ccccc2)nnc1SCC(=O)Nc1nc2ccccc2s1	none
CCOc1cc(/C=C2/SC(=Nc3ccccc3)N(Cc3cccnc3)C2=O)ccc1OCC#N	none
O=S(=O)(c1ccccc1)c1nc(NCc2ccccc2)sc1Cl	none
Cc1cc(NC(=O)CCSc2ccc(Cl)cc2)no1	none
O=C1S/C(=C/c2ccc(N3CCOCC3)o2)C(=O)N1Cc1ccc(F)cc1	none
O=C(N/N=C/c1ccco1)c1cccc(N2Cc3ccccc3C2)c1	PABP polyA inh active, eIF4H FP inh 91
CCOc1ncccc1C(=O)NCC(c1ccco1)N1CCCCC1 (centres undefined)	none (no result: PABP polyA inh, 14-3-3 Bad PPI, eIF4H FP inh, eIF4E 4G PPI)
CCCCOc1nc2ccccc2nc1C(C#N)S(=O)(=O)c1ccccc1 (centres undefined)	14-3-3 Bad PPI 72
O=C(O)c1ccc(/C=N/N2CCN(Cc3ccc(Cl)cc3)CC2)cc1	none
O=C(NCc1ccccc1)c1ccccc1NC(=O)C1CCCCC1	none (no result: 14-3-3 Bad PPI, eIF4E 4G PPI)
CN(C=[N+](C)C)c1cccc2c1C(=O)c1ccccc1C2=O	eIF4H FP inh inconclusive, PABP1 MLLE inh 86
CN(CC(=O)Nc1ccc(F)cc1)C(=O)c1cc(-c2cccs2)nn1-c1ccccc1	none (no result: PABP polyA inh, 14-3-3 Bad PPI, eIF4H FP inh, eIF4E 4G PPI)
OCC(O)CNC(=S)NC1CCCCC1 (centres undefined)	PABP1 MLLE inh 42
CC(C)COC(=O)N1CCN(S(=O)(=O)c2ccc3c(c2)CCC3)CC1	none (no result: PABP polyA inh, 14-3-3 Bad PPI, eIF4H FP inh, eIF4E 4G PPI)
C[C@H](NS(=O)(=O)c1ccc2c(c1)OCCCO2)C(=O)N1CCN(Cc2ccccc2)CC1	none (no result: PABP polyA inh, 14-3-3 Bad PPI, eIF4H FP inh, eIF4E 4G PPI)
ONc1cccnc1-n1nc(C(F)(F)F)cc1C(F)(F)F	eIF4H FP inh 64 (no result: PABP1 MLLE inh)
CC[C@]12c3[nH]c4ccc(OC)cc4c3CCN1C(=O)C(CC(=O)NCCC1=CCCCC1)C[C@@H]2C(=O)N1CCN(C(=O)C2CC2)CC1 (some centres undefined)	none (no result: PABP polyA inh, 14-3-3 Bad PPI, eIF4H FP inh, eIF4E 4G PPI)
C=C1CCN(C(C(=O)OC)C(C)C)S(=O)(=O)c2ccccc21 (centres undefined)	none
CCc1c(O)nc(SCC(=O)Nc2c(C)cccc2C)n(-c2ccc(F)cc2)c1=O	none (no result: PABP polyA inh, 14-3-3 Bad PPI, eIF4H FP inh, eIF4E 4G PPI)
CC(C)CN(C(=O)COC(=O)CNC(=O)c1ccccc1F)C1CCS(=O)(=O)C1 (centres undefined)	PABP polyA inh active
CC(=O)Nc1c(Nc2ccccc2)c2ccccc2oc1=O	PABP1 MLLE inh 47
O=C1NC(=O)C2(CCCCC2C2CCCCC2)N1 (centres undefined)	none (no result: PABP polyA inh, 14-3-3 Bad PPI, eIF4H FP inh, eIF4E 4G PPI)
CCN(CC)CCOc1cc2c(nn1)Oc1ccccc1N2C	14-3-3 Bad PPI 83
CC1(OC(=O)CCc2ccccc2)C(=O)C=C2C=C3CCCN3C=C2C1=O (centres undefined)	PABP polyA inh active, eIF4H FP inh 83.1
Nc1nnc(-c2cc3c(ccc4ccccc43)oc2=O)s1	eIF4H FP inh 86 (no result: PABP1 MLLE inh)
NC(=O)c1cc2cc(Cc3ccccc3Cl)ccc2oc1=O	none
O=C(N/N=C/c1ccccn1)c1ccc(NC(=O)c2cccc([N+](=O)[O-])c2)cc1	PABP polyA inh active, eIF4H FP inh 74.7
COc1ccc2c3c(cccc13)OC2=O	none (no result: 14-3-3 Bad PPI, eIF4E 4G PPI)
